High-throughput results deposited in PubChem by National Center for Advancing Translational Sciences (NCATS).
The list is not random: actives were taken first. Their share in the collection is about 19%.
TDP1 cell CPT – qHTS for Inhibitors of human tyrosyl-DNA phosphodiesterase 1 (TDP1): qHTS in cells in presence of CPT | chicken DT40 Tdp1-/-;hTDP1 cells + 20 nM CPT, ATP luminescence, 48 h | Potency, µM (highest dose often 46.2 µM), for inactives: at the highest dose activity change, negative = growth inhibition, most hits filed as inhibitors | 420,000 tested, 12% active | AID 686979, 2013; also: potency is read from the fitted curve at half-maximal effect; % is scaled to controls: 0 for no effect and ±100 for the full control effect; nearly all actives have a fitted effect of over 55% in size
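Cell growth measured by CellTiter-Glo luminescence after a minimum 48 h, 37 C compound exposure with 20 nM CPT in Tdp1-knockout DT40 cells stably expressing hTDP1, seeded 400/well; qHTS titration format.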
MCF10A rerep – A quantitative high throughput screen for small molecules that induce DNA re-replication in MCF 10a normal breast cells. MCF 10A DNA re-replication, Hoechst nuclear intensity, 48 h. Potency, µM (series often up to 46.1 µM), without a hit: at the top dose activity, positive = re-replication, hits mostly activators. 350,000 tested, 2.9% active. AID 624296, 2012; also: potency is read from the fitted curve at half-maximal effect; % of control where 0% means no effect; nearly all actives have a fitted effect of over 50% in size
SW480 rerep – A quantitative high throughput screen for small molecules that induce DNA re-replication in SW480 colon adenocarcinoma cells | SW480 DNA re-replication, Hoechst DNA content imaging, 48 h | Potency, µM (doses to about 46.1 µM), inactives show at the top dose re-replication activation, most hits filed as activators | 340,000 tested, 1.8% active; also: potency is read from the fitted curve at half-maximal effect; % of control where 0% means no effect; nearly all actives have a fitted effect of over 55% in size
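Hoechst fluorescence of nuclei (405 nm excitation, 500-530 nm emission) measured by plate-scanning imager after 48 hr compound exposure at 37 C; re-replication scored as increased number of nuclei with elevated intensity.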
BCR signal inh – qHTS Assay to Find Inhibitors of Chronic Active B-Cell Receptor Signaling; ABC-DLBCL IkBa-CBG/CBR reporter, luminescence ratio, 4 h; 340,000 tested, 0.05% active; Potency, µM (doses to about 46.1 µM), for inactives: at the highest dose activity change, negative = inhibition, usual class: inhibitors; active = well fitted inhibition curve with a large enough effect in the signal ratio, with a control signal flat, not every such curve was filed as active; inconclusive = small, poorly fitted or top-dose-only effect, or effect the other way, or a change in a side signal; the % refers to the signal ratio;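 also: potency is read from the fitted curve at half-maximal effect; plate controls were basal doxycycline-induced cells for no effect and cells given 10 µM MG132 for full effect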
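TMD8 ABC-DLBCL cells carrying doxycycline-inducible green luciferase fused to IkappaBalpha plus unfused red luciferase were exposed to compounds (up to 46 uM) for 4 hrs at 37C. Activity came from the overlap-corrected green/red luminescence ratio.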
TDP1 cell noCPT – qHTS for Inhibitors of human tyrosyl-DNA phosphodiesterase 1 (TDP1): qHTS in cells in absence of CPT. 420,000 tested, 15% active. Potency, µM (highest dose often 46.2 µM), inactives show at the top dose activity change, negative = growth inhibition, usual class: inhibitors. DT40 Tdp1-/- hTDP1 cells, no CPT, ATP luminescence, 48 h; also: potency is read from the fitted curve at half-maximal effect; % is scaled to controls: 0 for no effect and ±100 for the full control effect; nearly all actives have a fitted effect of over 55% in size
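Compound effects on proliferation are scored in DT40 Tdp1-/-;hTDP1 cells in the absence of CPT. ATP levels (CellTiter-Glo luminescence) are recorded after a ≥48 hr, 37 °C incubation.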
IL1B secr inh – qHTS for Inhibitors of Inflammasome Signaling: IL-1-beta AlphaLISA Primary Screen; activity change, % at 57.5 µM; THP-1 LPS/ATP IL-1B secretion, AlphaLISA, 16 h; active compounds read low; AID 743279, 2014; 360,000 tested, 4.7% active; in the data active = activity change below about -50%; inconclusive = mostly about -30% to -49%; also: % is scaled to controls: 0 for no effect and ±100 for the full control effect
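Secreted IL-1B measured by AlphaLISA bead assay after 16 h compound exposure of THP-1 cells; compounds (final up to 57.5 uM) added 1 h before LPS (250 ng/mL) and ATP (1.25 mM) stimulation; lower signal means less secretion.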
Numbers without * were called inactive; ? = inconclusive; . = not tested or not shown; [ ] = another dose, or the depositor's remark. Unless noted, calls follow the shape of the dose curve; as a rule, active = well fitted curve in the direction sought with a large enough effect; inconclusive = small, poorly fitted or top-dose-only effect, or another doubt; inactive = no such curve, though single readings can be large; an effect the other way counts as inactive or inconclusive.

SMILES | TDP1 cell CPT | MCF10A rerep | SW480 rerep | BCR signal inh | TDP1 cell noCPT | IL1B secr inh
Clc1cccc(-n2ncc3c(NCCCn4ccnc4)ncnc32)c1 | 21µM* | . | . | ? | ? | .
Cc1ccc2c(c1)-n1c(nc3ccccc3c1=O)C(CC(C)C)NC2=O (configuration not stated) | . | . | . | 0% | . | .
NC(=O)c1ccccc1N=Cc1cccnc1 | ? | 0% | -9% | . | -18% | 17
COc1cc(CNc2ccc(N3CCCCC3)cc2)ccc1OCC(=O)NC(C)(C)C | ? | -2% | 0% | 0% | 23µM* | -20
CCOC(=O)c1c(N)sc(C(O)(C(F)(F)F)C(F)(F)F)c1-c1ccc(Cl)cc1 | ? | 15µM* | ? | -2% | ? | -6
Cc1cc(N2CCOCC2)nc2ccc(NC(=O)CCC(=O)N3CCN(c4cccc(C(F)(F)F)c4)CC3)cc12 | 4.1µM* | 15µM* | 19% | ? | 2.1µM* | -77*
O=C(CCCn1ccc2cc(S(=O)(=O)N3CCCC3)ccc21)NCc1ccc(Cl)cc1 | 4.6µM* | . | . | . | 2.3µM* | .
COc1ccccc1CNC(=O)C1CCN(C(=O)N(C)C)CC1 | 2% | 2% | -9% | -1% | -21% | 15
COc1ccccc1CCNC(=O)c1cnn2c(C(F)F)cc(C)nc12 | 21µM* | -8% | -9% | -8% | 23µM* | -2
CCOC(=O)N1CCC(NS(=O)(=O)c2cc(C(=O)OC)n(C)c2)CC1 | 5% | -1% | -7% | 2% | -7% | 19
CCOC(=O)c1nnn(C(CC)C(=O)Nc2ccc(F)cc2)c1C(=O)OCC (configuration not stated) | -8% | . | . | . | -13% | .
COc1c(N2CCN(C(=S)NC3CC4CCC3C4)C(C)C2)c(F)cc2c(=O)c(C(=O)O)cn(C3CC3)c12 (configuration not stated) | 23µM* | ? | -1% | -3% | 23µM* | -12
O=C(c1ccc2nc(-c3ccco3)c(-c3ccco3)nc2c1)N1CCN(c2ncccn2)CC1 | ? | 13µM* | 9% | ? | ? | -3
COCCN(C(=O)COC(=O)C1CC1C)c1c(N)n(Cc2ccccc2)c(=O)[nH]c1=O (configuration not stated) | -10% | 4% | -4% | 4% | -26% | 7
O=C(NCc1ccco1)c1cnn2c1NC(c1ccccc1)CC2C(F)(F)F (configuration not stated) | 18µM* | 2% | -1% | ? | -12% | -10
COc1ccc(-c2nc(C#N)c(N3CCCCCC3)o2)cc1OC | 15µM* | ? | 4% | ? | 11µM* | -30
O=C(COC(=O)c1ccc(S(=O)(=O)N2CCOCC2)cc1)NCc1ccco1 | -22% | . | . | . | 2% | -20
O=C(/C=C/c1ccc(Cl)cc1)NC(=S)Nc1ccc(CN2CCOCC2)cc1 | ? | 21µM* | 22% | 2% | 23µM* | -10
CCN1CCN(C(=S)Nc2ccccc2Cl)CC1 | 11µM* | -5% | -2%[9.22 µM] | -25% | ? | -3
CCCSCCCNC(=O)C1CCN(C(=O)c2cnn(-c3ccccc3)c2-n2cccc2)CC1 | 18µM* | . | . | . | ? | .
CCNc1ncc2nc(-c3ccccc3)c(=O)n(C3CC3)c2n1 | 7% | . | . | . | -6% | .
Cc1cc(N2CCC(C)CC2)nc2ccc(NC(=O)CCC(=O)N3CCN(c4ccccc4F)CC3)cc12 | 18µM* | . | . | . | 15µM* | .
Cc1ccc2c(c1)N(CC(=O)NC(C)CCc1ccccc1)C(=O)c1cccnc1O2 (configuration not stated) | -5% | 2% | -4% | -13% | ? | -26
O=C1C=C(NCc2ccccc2)c2ccccc2C1=O | 5.8µM* | ? | 18µM* | ? | 15µM* | -101*
Cc1ccc2nc(N3CCN(C)CC3)c(C#N)cc2c1 | -5% | 2% | 1% | 5% | -12% | -10
SMILES | TDP1 cell CPT | MCF10A rerep | SW480 rerep | BCR signal inh | TDP1 cell noCPT | IL1B secr inh
CCc1ccc(NC(=O)CSc2nc3ccccc3c(=O)n2CCNC(C)=O)cc1 | -21% | . | . | -16% | -22% | .
CCOC(=O)N1CCN(C(=O)COc2cccc3c2CCN(Cc2cccc(C)c2)C3=O)CC1 | 23µM* | 10% | 2% | ? | 15µM* | -23
CC(C)NC(=O)c1cc(C2CCCCN2S(=O)(=O)c2cccs2)on1 (configuration not stated) | -14% | . | . | . | -6% | 15
CCOC(CCNC(=O)CCC(=O)Nc1ccc2nc(N3CCN(C)CC3)cc(C)c2c1)OCC | 9% | 4% | -5% | ? | 1% | 10
NC(=O)Cn1c(=O)n(-c2ccccc2)c(=O)c2oc3ccccc3c21 | -9% | 0% | 10% | 0% | -13% | -50*
COc1cc(/C=N/Nc2nc(=O)[nH]nc2C)ccc1O | -8% | ? | 15µM* | -14% | 15% | 0
CCOC(=O)[C@@H]1[C@H]2COc3ccccc3[C@@H]2N2C(=O)N(c3ccc(C(F)(F)F)cc3)C(=O)[C@]12C | 18µM* | 3% | 7% | . | ? | 0
CCN(CC)S(=O)(=O)c1ccc2c(c1)c(=O)c(C(=O)NCc1ccc(Cl)cc1)cn2C | 10µM* | . | . | . | 9.2µM* | .
O=C(O)c1cccc(CN2C(=O)SC(Nc3ccccc3)C2=O)c1 (configuration not stated) | 11% | 23µM* | -4% | 6% | -7% | -6
NC(c1csc(Nc2ccc(C(=O)c3ccccc3)cc2)n1)c1ccccc1Cl (configuration not stated) | 21µM* | . | . | . | ? | -7
